Several values for one entry are separate records, joined by “and”; a condition that tells them apart may be missing. Equal entries are not always repeated. Compounds without any hit were thinned out: in the full panel of roughly 83,000, 20% have a hit.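 A percent growth of 40 corresponds to 60% growth inhibition; 0 means no net growth; -100 means all cells died. Active threshold: below 10.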 Activity calls are given as the source filed them.

This test concerns SNB-19 CNS. Briefly: NCI-60 one-dose screen, 48 h (100 = growth as untreated, 0 = no growth, -100 = all killed). The settings on record: 10 µM unless noted.
As for `O=C(O)C1(C(=O)O)CCC1.[NH2-].[NH2-].[Pt+2]`, the growth is 94.6% (inactive) and 99.2% (inactive).

Consider `CC1(C)[C@@H](OC(=O)CCC(=O)O)CC[C@]2(C)[C@H]3C(=O)C=C4[C@@H]5C[C@@](C)(C(=O)O)CC[C@]5(C)CC[C@@]4(C)[C@]3(C)CC[C@@H]12`, for which the growth was 102% (inactive) and -3.23% (active).

Take `CCNC(=O)Nc1ccc(-c2nc3c(c(N4CCOC[C@@H]4C)n2)CCN(C2COC2)C3)cc1`: the growth was 59.2% (inactive) and 15.7% (inactive).

Turning to `O=C1C2=C(C(=O)c3ccccc31)C(O)(S(=O)(=O)O)C(O)(S(=O)(=O)O)C1N=CC=CC21` (stereo unspecified), the growth is 43.8% (inactive) and 48.5% (inactive).

For the compound `COc1ccc2c(=O)cc(-c3ccccc3)[nH]c2c1`, the growth was 29.6% (inactive) and 27% (inactive).

As for `COc1cc(Nc2nc3ccccc3nc2NS(=O)(=O)c2ccc(NC(=O)c3ccc(C)c(OC)c3)cc2)cc(OC)c1`, the growth is 68.2% (inactive) and 39.1% (inactive).

For the compound `COc1cc(-c2nccc3cc4c(cc23)OCO4)cc(OC)c1OC`, the growth is 38.3% (inactive) and 38.8% (inactive).

In the case of `CCN(CC)CCC(CNc1ccnc2cc(Cl)ccc12)c1ccc(OC)cc1` (stereo unspecified), the growth is 98.5% (inactive) and 92.2% (inactive).

On to `CC(=O)Nc1ccc(O)cc1`, for which the growth is 101% (inactive).

Regarding `c1ccc2c(CC3=NCCN3)cccc2c1`, the growth is 107% (inactive) and 104% (inactive).

For the compound `Cc1nn(-c2ccc(Cl)cc2)c2ncnc(N/N=C/c3ccccc3O)c12`, the growth is 29.6% (inactive) and 23.7% (inactive).

Source of the values: PubChem BioAssay (NCI).
